An excerpt weighted towards active compounds, which were near 1.6% of everything screened.
KCNQ2 block – rat KCNQ2 potassium channel inhibitors, primary screen, cell-based, CHO-K1, FluxOR thallium flux, B-score | B-score at 10 µM | Potassium voltage-gated channel subfamily KQT member 2 (Rattus norvegicus), O88943 | 20 min; stronger effect = lower value | AID 2156, 2009 | hit rate 1.1% among 310,000;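 active = fluorescence ratio B-score at most minus 3 library SDs, with starting brightness B-score within 2 library SDs, cut at about -5.5 in these data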
KCNQ2 enhance – potentiators of rat KCNQ2 potassium channel; B-score at 10 µM; CHO-K1 KCNQ2, FluxOR thallium flux fluorescence; stronger effect = higher value; AID 2239, 2010; hit rate 0.54% among 310,000;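 active = fluorescence ratio B-score at least 3 SD of library B-scores, with initial fluorescence B-score within 3 of them, cut at about 5.3 in these data; same plate scores as AID 2156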;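 also: B-score of peak minus minimum over baseline fluorescence ratio after K+ and Tl+ stimulus; positive B-score means potentiation of KCNQ2 with more thallium influx and brighter signal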
Kir21 conf inh – mouse Kir2.1 channel blockers, retest, confirmation, cell-based, FluxOR thallium flux, duplicate. shares compounds with KCNQ2 enhance. Kir2.1-expressing cells, FluxOR thallium flux fluorescence; stronger effect = lower value. Tl flux remaining, % of negative control (stronger effect = lower value), % at 10 µM. hit rate 41% among 2,300. AID 2032, 2009;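 active = Primary-screen hit whose thallium flux fell at least 3 control SD below untreated wells in both duplicates, with normal baseline fluorescence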
Target sequence (P35561 whole entry, looked up): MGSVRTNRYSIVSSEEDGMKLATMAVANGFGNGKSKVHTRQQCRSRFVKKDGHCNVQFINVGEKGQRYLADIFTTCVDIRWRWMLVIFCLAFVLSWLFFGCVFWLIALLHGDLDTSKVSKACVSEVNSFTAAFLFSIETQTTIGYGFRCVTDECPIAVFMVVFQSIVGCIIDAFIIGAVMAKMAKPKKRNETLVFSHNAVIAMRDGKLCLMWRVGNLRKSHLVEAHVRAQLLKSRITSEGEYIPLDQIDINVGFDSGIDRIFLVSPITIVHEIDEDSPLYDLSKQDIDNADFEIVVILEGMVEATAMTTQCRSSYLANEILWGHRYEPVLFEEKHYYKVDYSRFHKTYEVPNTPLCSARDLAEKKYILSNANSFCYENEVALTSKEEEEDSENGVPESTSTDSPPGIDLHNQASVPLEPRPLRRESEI
HEK293 ctr – parental HEK293 activity in Kir2.1 inhibitor counter-screen; shares compounds with KCNQ2 enhance; parental HEK293 cells, FluxOR thallium flux fluorescence; 0% = unstimulated blank wells; FluxOR signal as % of negative control (100 = no effect), % at 10 µM; hit rate 19% among 2,300;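 active = dye signal at least 3 control SD above or below untreated wells in both duplicates, raw fluorescence within 3, either direction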;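 also: percent is based on the flux ratio of peak minus minimum fluorescence over baseline F0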
CHO-K1 Tl ctr – nonspecific thallium flux increase in parental CHO-K1, confirmation, counter-screen for KCNQ2 potentiator project, cell-based, FluxOR thallium flux, duplicate | activity increase over 3SD of controls, % at 10 µM | parental CHO-K1 cells, FluxOR thallium flux fluorescence; zero = vehicle mean+3SD, 100% = vehicle-minus-blank window | hit rate 43% among 1,200 | shares compounds with KCNQ2 enhance;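 active = signal rise of at least 3 SD above the untreated control mean, in both duplicate wells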;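 also: counter screen of KCNQ2 potentiator hits so any rise reflects channel-independent effects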
KCNQ1 sel pot – human KCNQ1 channel potentiation off-target, confirmation, selectivity assay for KCNQ2 potentiator project, cell-based, CHO, FluxOR thallium flux; activation over 3SD threshold, % at 10 µM; hit rate 28% among 1,200; AID 2283, 2010; CHO KCNQ1 stable, FluxOR thallium flux fluorescence; beyond 3SD, as % of vehicle-control signal; shares compounds with KCNQ2 enhance;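 active = fluorescence ratio rise of at least 3 SD of vehicle wells above their mean, in both replicate wells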
KCNQ2 pot conf – rat KCNQ2 channel potentiators, confirmation, cell-based, CHO, FluxOR thallium flux, duplicate; shares compounds with KCNQ2 enhance; CHO-KCNQ2 cells, FluxOR thallium flux fluorescence; potentiation, less the hit threshold, % at 10 µM; hit rate 68% among 1,200;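 active = fluorescence ratio rising 3 SD or more over the vehicle control mean in both replicates, plus primary screen hit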;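 also: peak minus minimum thallium fluorescence divided by baseline after K/Tl stimulus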
Kir21 spec – mouse Kir2.1 channel activation off-target, confirmation, selectivity assay for KCNQ2 potentiator project, cell-based, HEK293, FluxOR thallium flux | hit rate 2% among 1,200 | activity over 3SD threshold, % at 10 µM | shares compounds with KCNQ2 enhance | AID 2345, 2010 | HEK293 Kir2.1, FluxOR thallium flux fluorescence;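 active = fluorescence ratio rise of at least 3 SD above the vehicle-control mean, seen in both replicates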
KCNQ2 W236L MoA – potentiators of retigabine-insensitive KCNQ2 W236L, mechanism study for KCNQ2 potentiator project, cell-based, rat KCNQ2 W236L, CHO, automated patch clamp. automated patch clamp current. current increase over 3SD of negative controls (%), stronger effect = higher value, % at 25 µM. shares compounds with KCNQ2 enhance. hit rate 10% among 940. AID 2558, 2010;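 active = current increase at least 3 SD of the untreated controls above them in both duplicate recordings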
Hits are given with their value; n = inactive; x = no result given.

SMILES | KCNQ2 block | KCNQ2 enhance | Kir21 conf inh | HEK293 ctr | others
COc1ccc(S(=O)(=O)N(C)c2ccc(C(=O)NCc3ccccn3)cc2)cc1OC | n | n | x | x
COc1ccc(NC(=O)COc2ccccc2C)cc1S(=O)(=O)N1CCCCC1 | n | x | x | x
CCc1ccc(S(=O)(=O)NC(=S)NC2CCCCC2)cc1 | n | 8.86 | n | 302.0% | CHO-K1 Tl ctr=n;KCNQ1 sel pot=n;KCNQ2 pot conf=51.5;Kir21 spec=n;KCNQ2 W236L MoA=n
Cc1nc(S(=O)(=O)c2ccc(Cl)cc2)c(N(C)C)o1 | n | n | x | x
CCC(=O)N1c2ccc(S(=O)(=O)N3CCN(c4ccc([N+](=O)[O-])cc4)CC3)cc2CC1C (stereo not given) | n | x | x | x
O=C(COc1ccc(F)cc1)c1ccc2c(c1)CCCC2 | n | x | x | x
CCOC(=O)C1=NN(C(=O)c2ccc(C)cc2)C(O)(c2ccc(Cl)cc2)C1 (stereo not given) | n | 25 | n | 380% | CHO-K1 Tl ctr=0.0;KCNQ1 sel pot=n;KCNQ2 pot conf=57;Kir21 spec=n;KCNQ2 W236L MoA=n
Fc1ccc(CNCCC(Cc2ccccc2)c2ccco2)cc1 (stereo not given) | n | x | 17.5% | 70.5%
COc1ccccc1-c1nc(C(=O)NCC2CCCO2)cc2c1[nH]c1ccccc12 (stereo not given) | n | x | x | x
CC(C)(C)OC(=O)NCCc1nnc(SCc2ccc(Cl)cc2Cl)o1 | -5.9 | n | 34% | n
COc1ccc(C[C@H]2CN3C(=NC[C@@H]3C(C)C)N2C[C@H](C)NC(=O)c2ccc(C)c(Br)c2)cc1 | n | x | 55.0% | n
CCOC(=O)c1csc(N/N=C2\CCCc3ccccc32)n1 | n | 5.5 | n | n | CHO-K1 Tl ctr=22;KCNQ1 sel pot=n;KCNQ2 pot conf=n;Kir21 spec=n;KCNQ2 W236L MoA=n
O=C(C[n+]1ccccc1)N/N=C/c1ccco1 | n | n | x | x
C=CCSC1=N/C(=C\c2ccc3c(c2)OCO3)C(=O)S1 | n | n | x | x
CCc1noc(C)c1C(=O)Nc1sc(C(=O)N(C)C)c(C)c1C#N | n | n | x | x
CC(=O)c1c(N2CCN(C)CC2)nc(=S)n(-c2cc(C)ccc2C)c1C | n | n | x | x
CC(C)c1ccc(CNCCCSc2ncccn2)cc1 | n | n | x | x
O=C(CSc1nc2ccccc2n1Cc1ccccc1)N/N=C/c1ccccc1C(=O)O | n | n | x | x
FC(F)(F)c1cnc(Oc2ccccc2-c2nnco2)c(Cl)c1 | n | 7.4 | n | n | CHO-K1 Tl ctr=n;KCNQ1 sel pot=n;KCNQ2 pot conf=53;Kir21 spec=n;KCNQ2 W236L MoA=n
Cc1nc2scc(-c3ccccc3)c2c(=O)n1N | n | n | x | x
CCn1c(SCC(=O)N(C)c2ccccc2)nc2c([nH]c3ccccc32)c1=O | n | x | x | x
Cc1coc(C)c1C(=O)Nc1ccc2ccccc2c1 | n | x | x | x
O=C(NNc1ccc([N+](=O)[O-])cc1)C1CC2CCCC(C1)C2=O (stereo not given) | n | n | x | x
COc1ccc(CNC(=O)CN(C)Cc2ccc(SC)cc2)cc1 | n | x | n | n
c1ccc(C2C/C(=N\N3CCOCC3)c3ccccc3O2)cc1 (stereo not given) | n | x | x | x
SMILES | KCNQ2 block | KCNQ2 enhance | Kir21 conf inh | HEK293 ctr | others
Cn1c(NC(=O)c2cc(-c3ccc4c(c3)OCO4)nc3ccccc23)cc(=O)n(C)c1=O | n | x | x | x
O=C(CN1C(=O)NC2(CCCc3ccccc32)C1=O)Nc1cc(F)ccc1F (stereo not given) | n | x | x | x
O=S(=O)(c1ccc(Cl)cc1)N1CCCC1c1nc2ccccc2s1 (stereo not given) | n | x | x | x
CN(C(=O)CSc1n[nH]c(-c2cccs2)n1)C1CCS(=O)(=O)C1 (stereo not given) | n | n | x | x
O=C(CCc1nnc2n(CCc3ccccc3)c(=O)c3ccccc3n12)NCCCN1CCCCC1 | n | n | x | x
Cc1ccc(CNC(=O)C2CCN(S(=O)(=O)c3ccc4c(c3)CC(C)N4C(=O)C3CCC3)CC2)o1 (stereo not given) | n | 6.58 | n | n | CHO-K1 Tl ctr=n;KCNQ1 sel pot=n;KCNQ2 pot conf=n;Kir21 spec=n
CCN(CC)C(=O)CS(=O)(=O)CC(=O)Nc1cc(OCCOC)c(Cl)cc1Cl | n | x | x | x
Cc1ccc(NC(=O)N2CCCCCC2)c(C)c1 | n | n | x | x
Cc1cc(N/N=C/c2ccc(O)cc2)c2cccc(C)c2n1 | n | n | x | x
C=CCn1c(SCC(C)=O)nc2scc(-c3ccco3)c2c1=O | n | x | x | x
Oc1ccccc1C1=Nc2ccccc2N=C(c2cccs2)C1 | n | x | x | x
O=c1c2cc(Br)ccc2nc(-c2ccc([N+](=O)[O-])cc2)n1O | n | 9.8 | n | 383% | CHO-K1 Tl ctr=n;KCNQ1 sel pot=65;KCNQ2 pot conf=51;Kir21 spec=n;KCNQ2 W236L MoA=n
CN(CCOCCOc1ccc2ccccc2c1)Cc1ccccc1 | n | x | 17% | n
NS(=O)(=O)c1ccc(CNC(=O)Cc2ccsc2)cc1 | n | n | x | x
Clc1ccc(CSC2=NCCCN2)cc1Cl | n | n | x | x
O=C(CSc1nnc(COc2ccc(F)cc2)o1)N1CCCCC1 | n | n | x | x
CCOc1cc(CNCCO)cc(Br)c1OCc1ccccc1Cl | -7.4 | n | n | n
Cc1cccc2c1-c1sc(C(=O)N3CCCCC3)cc1CO2 | n | x | x | x
CC(C)=CCc1c(O)cc(O)c2c1OC(c1ccc(O)cc1)CC2=O (stereo not given) | -7.8 | n | 62% | n
O=C1NC(=S)S/C1=C\c1ccc2ccccc2c1 | n | 11 | n | n | CHO-K1 Tl ctr=54.7;KCNQ1 sel pot=n;KCNQ2 pot conf=41.8;Kir21 spec=n;KCNQ2 W236L MoA=n
O=C(CC(c1ccccc1)c1cc(Br)ccc1O)NCc1ccco1 (stereo not given) | n | 18 | x | x | CHO-K1 Tl ctr=n;KCNQ1 sel pot=n;KCNQ2 pot conf=67;Kir21 spec=n;KCNQ2 W236L MoA=n
Cc1onc(-c2ccccc2Cl)c1C(=O)NCC(=O)O | n | n | x | x
COc1ccc(-c2nc3ccccc3c(=O)n2CCOc2cc(C)ccc2C)cc1 | n | x | x | x
CC(C)(C)c1ccc(C(=O)NCC(=O)OCC(=O)c2ccc3c(c2)-c2ccccc2C3)cc1 | n | n | x | x
O=C(/C=C/c1ccccc1)N(c1ccccn1)C1CCCCC1 | n | x | x | x
CC(=O)c1nn(-c2cccc(C)c2)cc1C(=O)c1cccc(Br)c1 | n | x | x | x
CN(CCC(=O)c1ccccc1)CCC(=O)c1ccccc1 | n | x | x | x
CCc1ccc(NC(=O)c2cccc(C(=O)Nc3ccc(CC)cc3)n2)cc1 | n | n | x | x
O=C(COC(=O)C1(c2ccc(Cl)cc2)CCCC1)Nc1ncc(C(F)(F)F)cc1Cl | n | x | x | x
COCCn1c(SCC(=O)Nc2nc(C)c(Cl)cc2Cl)nc2ccccc21 | n | n | 62% | n

Screens deposited in PubChem by Johns Hopkins Ion Channel Center.
